Screens (PubChem)
The list is not random: actives were taken first. Their share in the collection is about 7.4%.
DAT uptake mod – changed human dopamine transporter uptake under cocaine IC80. Q01959. LLC-PK1 hDAT cells, [14C]-dopamine uptake with cocaine IC80; actives deviate in either direction. B-score at 10 µM. 110,000 tested, 1.3% active. AID 449768;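 active = Z score or B-score, a plate-position-corrected score, falls beyond the plate's 99.7% confidence bounds, in either direction; inactive = both scores lie inside the 99.7% bounds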;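 note: scored against the spread of the other compound wells on the same plate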
Target sequence (Q01959 whole entry, looked up): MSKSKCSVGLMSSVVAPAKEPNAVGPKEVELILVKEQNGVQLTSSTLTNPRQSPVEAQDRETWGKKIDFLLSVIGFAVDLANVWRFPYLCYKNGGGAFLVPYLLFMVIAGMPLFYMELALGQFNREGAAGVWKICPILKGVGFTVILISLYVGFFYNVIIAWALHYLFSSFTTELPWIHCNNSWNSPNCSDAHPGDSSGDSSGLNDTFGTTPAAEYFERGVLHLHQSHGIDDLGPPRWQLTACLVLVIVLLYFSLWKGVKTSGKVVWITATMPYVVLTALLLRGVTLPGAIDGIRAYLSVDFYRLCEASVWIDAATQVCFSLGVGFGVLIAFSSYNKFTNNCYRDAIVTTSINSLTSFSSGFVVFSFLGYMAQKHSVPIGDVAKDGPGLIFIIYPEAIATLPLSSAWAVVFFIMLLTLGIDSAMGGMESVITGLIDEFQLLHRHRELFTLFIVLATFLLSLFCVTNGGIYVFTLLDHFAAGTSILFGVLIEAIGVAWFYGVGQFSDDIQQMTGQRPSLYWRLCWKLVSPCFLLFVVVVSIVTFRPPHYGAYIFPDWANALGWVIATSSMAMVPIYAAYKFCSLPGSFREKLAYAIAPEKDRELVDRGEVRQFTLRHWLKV
M1 antag – antagonists of rat M1 muscarinic receptor. CHO-M1 cells, Fluo-4 calcium, ACh EC80 antagonist mode; stronger effect = lower value. B-score at 10 µM. 64,000 tested, 3.4% active. AID 628;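 active = calcium fluorescence response, raw or row-and-column corrected B-score, differing from the plate sample mean either way at a set confidence level, mostly lower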
FXIIa mix inh – inhibitors of human coagulation factor XIIa, pooled mixtures; P00748; purified FXIIa, fluorogenic substrate; inhibition, % at 5 µM; 62,000 tested, 0.2% active; AID 684;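 note: 0% = enzyme without compound and 100% = no enzyme blank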
M1 ag – M1 muscarinic receptor agonism; CHO-M1 cells, Fluo-4 calcium fluorescence, agonist mode; stronger effect = higher value; B-score at 10 µM; 64,000 tested, 3% active; AID 626;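 active = fluorescence rise, raw or as B-score row- and column-corrected plate score, outside the 99.7% band of its plate's samples, either direction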
D1 mod – allosterically modulates the human D1 dopamine receptor; HEK293 D1, CRE-luciferase, dopamine EC30 potentiation; actives deviate in either direction; 58,000 tested, 5.9% active; P21728; B-score at 10 µM;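 active = luminescence count or its row- and column-corrected plate score outside the 99.7% band of the plate's sample wells, on either side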
FXIa mix inh – blocks human factor XIa in pooled compound mixtures. purified FXIa, fluorogenic substrate. inhibition, % at 5 µM. 62,000 tested, 0.19% active. AID 680;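 note: each value is inhibition by a whole ten-compound pool holding the compound; 0% = enzyme with no mixture and 100% = wells lacking enzyme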
D1 PAM confirm – confirmation of human D1 dopamine receptor allosteric modulators | shares compounds with D1 mod | HEK293 D1 CRE-luciferase, dopamine EC30 potentiation; stronger effect = higher value | luminescence at 10 µM | 2,200 tested, 88% active | AID 642;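 active = luminescence in either of two replicates above the same-plate mean plus 3 SD of the low-dose dopamine control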
D1 ag no DA – activates D1 CRE-luciferase signal without dopamine present; shares compounds with D1 mod; HEK293 D1 CRE-luciferase, luminescence, no dopamine; stronger effect = higher value; luminescence at 10 µM; 1,900 tested, 0.8% active; in the data active = luminescence above about 3900
Isoprot counter – alters isoproterenol CRE-luciferase response in HEK293 cells; AID 647; calls only at 10 µM; HEK293 D1 CRE-luciferase, isoproterenol EC30 counter-screen; 2,200 tested, 63% active; shares compounds with D1 mod;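 active = luminescence in either replicate above plate mean of wells with a partly effective reference agonist dose plus 3 SD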;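 note: isoproterenol raises cAMP through native beta-adrenoceptor Gs so signal bypasses D1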
Starred values were filed as active, the others as inactive; i = inactive; · = not tested or not shown; + = active, no number. Cut-off read from the data, not from the text of the source, unless noted: active = inhibition above about 20% (passing the limit was not always enough); inactive = the rest.

SMILES | DAT uptake mod | M1 antag | FXIIa mix inh | M1 ag | D1 mod | FXIa mix inh | D1 PAM confirm | D1 ag no DA | Isoprot counter
O=C(c1ccc(-c2ccccc2)cc1)N1CCN(C(=O)c2ccco2)CC1 | 2.5 | -0.22 | 10 | -0.01 | -1.5 | 10 | · | · | ·
CC(C)CCn1c(SCc2ccc(Cl)cc2)nc2c1c(=O)[nH]c(=O)n2C | 0.54 | 0.0019 | -17 | 0.4 | 14* | 9 | 13248* | · | +
O=c1c2ccccc2c(-c2ccc(Cl)cc2)nn1-c1ccccc1 | 1.6 | · | · | · | · | · | · | · | ·
COc1cc(/C=C(\C#N)C(=O)Nc2ccc(SC(F)F)cc2)cc(OC)c1OC | -0.17 | · | · | · | · | · | · | · | ·
CC(=O)C(C)Oc1ccc2c3c(c(=O)oc2c1C)CCCC3 (configuration not stated) | · | -0.23 | -4 | -0.77 | 3.2* | -16 | 9268* | 1608 | +
Cc1noc(C)c1COC(=O)c1ccccc1Oc1ccccc1 | -0.17 | -0.055 | 3 | 0.96 | 6.1* | -2 | 8776* | 1556 | +
CCSCc1nnc(SCC(=O)Nc2cccc(SC)c2)n1C | -0.0056 | 0.071 | 6 | 0.4 | · | 7 | · | · | ·
COc1ccc(-c2cc(OC)c3c(C)oc(C)c3c(=O)c2)cc1OC | 0.93 | 0.057 | 6 | -1.3 | 3.8* | 6 | 12580* | 1500 | +
Cc1nc2ncnn2c(C)c1CCC(=O)N1CC(C)CC(C)C1 (configuration not stated) | 0.0024 | · | · | · | · | · | · | · | ·
Cc1cc([N+](=O)[O-])ccc1NCc1ccccc1 | -0.026 | · | · | · | · | · | · | · | ·
CCSc1nc2c(c(=O)[nH]c(=O)n2C)n1Cc1ccc(Cl)cc1 | 0.032 | 1.2 | 2 | -0.078 | 5.5* | -6 | 15452* | 1584 | +
CC(C)C(NS(=O)(=O)c1ccc2c(c1)oc(=O)n2C)C(=O)N1CCN(C2CCCCC2)CC1 (configuration not stated) | -0.57 | 0.14 | 8 | 0.16 | · | -2 | · | · | ·
O=C(CSc1nnc(-c2ccccc2Br)o1)N1CCc2ccccc2C1 | 2.9* | -0.087 | -24 | -0.21 | 9.9* | -11 | 18392* | 1512 | +
Cc1c(NC(=O)CN2C(=O)c3ccccc3C2=O)c(=O)n(-c2ccccc2)n1C | -0.7 | 0.29 | 8 | -1.4 | 3.7* | 2 | 4240 | 1472 | i
CC(=O)c1nn(-c2cccc(Cl)c2)cc1C(=O)c1ccco1 | -0.15 | -0.47 | -1 | -0.048 | 4.3* | 2 | 12508* | 1716 | i
CCOC(=O)c1nn(-c2ccccc2C)c(=O)c(C#N)c1C | -0.2 | -0.0077 | 14 | 0.61 | 3.1* | 7 | 9504* | · | i
CCOc1ccc(CCNS(=O)(=O)c2cccc3nsnc23)cc1OCC | 0.91 | 0.28 | 2 | 0.43 | 19* | 8 | 19296* | 1552 | +
CCCCn1nnnc1SCC(=O)NCc1ccco1 | 0.22 | · | · | · | · | · | · | · | ·
COC(=O)c1ccccc1NC(=O)c1noc2c1CCCC2 | -1.6 | 0.21 | -3 | 0.64 | -1.2 | 2 | · | · | ·
COc1cc(OC)cc(C(=O)Nc2ccc3c(c2)COC3=O)c1 | -0.49 | -0.89 | 14 | -0.58 | -0.66 | 2 | · | · | ·
Clc1ccc(C2=Nn3c(nnc3-c3cc(-c4ccccc4)n[nH]3)SC2)cc1 | 2.5 | · | · | · | · | · | · | · | ·
COc1ccc(C(=O)CSc2ncn[nH]2)cc1OC | 0.6 | 0.38 | 1 | -0.34 | 18* | -5 | 17148* | 1644 | +
O=c1c2ccccc2nc(-c2ccco2)n1Cc1ccccc1 | 0.076 | 0.36 | 1 | -0.2 | 7.8* | -1 | 19492* | 1608 | +
Cc1cc(-c2ccc(F)cc2)nc2cc(C(N)=O)nn12 | -0.13 | 0.7 | -1 | 0.6 | 10* | -4 | 15420* | 1800 | +
